The supplement of paper PMC6555819

Experiments:
Experiment in all cases: PBM binding z-score (relative to random genomic background probes); higher = stronger binding; sequences stand for … in GC…GCGATTGACAGCGTAGAATGAAGG
[1] = tested on: FXR:RXRa (NR concentration 270 nM, RXRa partner concentration 90 nM)
In short: (§1)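 Custom Agilent 4×180K protein-binding microarrays carried double-stranded probes, each with a 34-nt variable region. These regions held direct-repeat seeds, single-nucleotide variants, half-site ablations and random human genomic background sequences. Ligand-free nuclear receptor dimers were incubated on the arrays for 1 h, antibodies against each partner (one per run) detected binding, and scanned fluorescence was regression-normalized. Binding z-scores take the random background probes as reference.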

[2] = tested on: LXRa:RXRa (NR concentration 270 nM, RXRa partner concentration 90 nM)
In short: as §1

[3] = tested on: LXRa homodimer (NR concentration 270 nM)
In short: as §1

[4] = tested on: LXRb:RXRa (NR concentration 270 nM, RXRa partner concentration 90 nM)
In short: as §1

[5] = tested on: LXRb homodimer (NR concentration 270 nM)
In short: as §1

[6] = tested on: PPARa:RXRa (NR concentration 270 nM, RXRa partner concentration 90 nM)
In short: as §1

[7] = tested on: PPARg:RXRa (NR concentration 180 nM, RXRa partner concentration 90 nM)
In short: as §1

[8] = tested on: PPARg:RXRa 270nM:90nM, anti-RXR (NR concentration 270 nM, RXRa partner concentration 90 nM)
In short: as §1

[9] = tested on: PPARg:RXRa 30nM:10nM, anti-RXR (NR concentration 30 nM, RXRa partner concentration 10 nM)
In short: as §1

[10] = tested on: PPARg:RXRa 90nM:30nM, anti-RXR (NR concentration 90 nM, RXRa partner concentration 30 nM)
In short: as §1

[11] = tested on: PPARg:RXRa DBDmut IVT, anti-RXR (DBD mutation: RXRa K156A/R161A, NR concentration 270 nM, RXRa partner concentration 90 nM)
In short: as §1

[12] = tested on: PPARg:RXRa IVT, anti-PPARg (NR concentration 270 nM, RXRa partner concentration 90 nM)
In short: as §1

[13] = tested on: PPARg DBDmut:RXRa IVT, anti-PPARg (DBD mutation: PPARg1 K132A/R137A, NR concentration 270 nM, RXRa partner concentration 90 nM)
In short: as §1

[14] = tested on: PPARg DBDmut IVT, anti-PPARg (DBD mutation: PPARg1 K132A/R137A, NR concentration 270 nM)
In short: as §1

[15] = tested on: PPARg homodimer (NR concentration 180 nM)
In short: as §1

[16] = tested on: PXR:RXRa (NR concentration 270 nM, RXRa partner concentration 90 nM)
In short: as §1

[17] = tested on: PXR homodimer (NR concentration 270 nM)
In short: as §1

[18] = tested on: RARa:RXR (NR concentration 270 nM, RXRa partner concentration 90 nM)
In short: as §1

[19] = tested on: RARa homodimer (NR concentration 270 nM)
In short: as §1

[20] = tested on: RARb:RXRa (NR concentration 270 nM, RXRa partner concentration 90 nM)
In short: as §1

Sequence	PBM binding z-score [1]	PBM binding z-score [2]	PBM binding z-score [3]	PBM binding z-score [4]	PBM binding z-score [5]	PBM binding z-score [6]	PBM binding z-score [7]	PBM binding z-score [8]	PBM binding z-score [9]	PBM binding z-score [10]	PBM binding z-score [11]	PBM binding z-score [12]	PBM binding z-score [13]	PBM binding z-score [14]	PBM binding z-score [15]	PBM binding z-score [16]	PBM binding z-score [17]	PBM binding z-score [18]	PBM binding z-score [19]	PBM binding z-score [20]
ATATGTAGGTTACATCCGGCTCATTCAGGCTATG	0.486	2.28	0.223	1.13	0.756	3.04	4.81	3.99	1.57	3.14	7.66	6.94	2.85	2.21	0.844	0.18	0.0469	0.506	0.258	1.07
AGAATGAGGTTACCAAAGATAAGGGAAACGCTTG	1.56	1.65	-0.398	1.2	-0.13	3.46	2.87	2.43	0.9	1.9	3.63	3.34	0.848	0.91	1.01	0.851	0.109	1.68	0.445	1.73
GGAACGAGGGCAAGTTGGTAGCAGAGTTTGATGG	0.88	0.565	-0.29	0.202	-0.428	1.58	0.752	0.875	-0.334	0.0314	3.6	2.34	-0.479	-0.423	0.722	0.696	0.853	0.662	-0.182	2.79
CCTTACGGGTCACGAGATTATAGCACGACGAGCG	6.02	4.05	0.0796	3.37	0.00532	5.42	6.21	5.93	2.99	4.95	4.81	4.72	1.92	0.779	2.33	3.46	0.13	4.62	1.2	4.26
ATATGTAGGTTATCGGGCCATTCAGTTTGCGCAT	0.607	1.03	0.565	0.95	0.458	3.22	5.22	4.45	1.98	3.76	7.31	6.82	2.32	3.56	1.89	0.605	1.06	0.558	1.09	1.08
TCTCGGAGGACACGAAAGGTCAAAGCTCGACATC	4.46	5.45	6.31	4.92	0.987	4.72	2.15	3.75	2.79	3.33	1.72	2.11	-0.166	-0.0155	3.27	5.39	1.21	5.48	1.41	4.55
AGAATGAGGTTAAGATCAGGGCAACAGAATACAT	2.64	2.98	0.329	2.17	0.282	3.7	2.57	2.84	1.29	2.24	2.97	3.28	1.36	0.923	1.05	2.34	0.694	2.78	0.44	2.45
AGACAAAGTTCATCTAGGTAACGTAAGATATGCT	6.83	6.21	5.23	3.92	1.56	4.91	4.69	4.99	1.93	3.69	1.22	3.2	1.33	1.93	3.1	5.34	6.29	4.17	1.38	4.98
CCGACTGGGGCAGACAGGTTACCATACCATCCGG	-0.305	-0.476	-0.144	-0.341	-0.833	0.114	0.832	0.0365	-0.675	-0.262	1.38	1.47	0.134	-1.89	-0.172	-0.453	-0.382	-0.441	-0.217	0.69
CCGACTAGGGCAAGGTTACCATAACGCACAGCCA	0.299	0.666	-0.117	0.701	-1.03	1.93	3.55	3.99	1.61	3.28	4.54	4.32	-0.62	-0.559	1.27	0.169	-0.069	0.801	0.218	1.91
TCTAGCAGGCCAGAGGGTCACTCATGAGGTACGG	0.745	0.822	-0.462	0.852	-1.1	2.2	1.64	2.87	2.19	2.63	0.668	1.02	-0.735	-1.14	0.486	1.64	-0.579	2.5	-0.79	2.24
ATCGAAAGGTCGAAGGTGAGTATACCCACCCGAA	4.3	3.8	0.189	2.86	0.5	4.67	4.53	5.13	2.14	4.33	0.0439	2.38	0.373	0.686	1.04	2.96	-0.372	3.94	0.591	3.82
CATACAGGGTCAGGTAGGCCAGAGTAGGGACGGC	4	2.92	-0.133	2.21	0.723	4.2	3.15	2.92	0.655	2.16	0.321	2.48	0.416	0.457	1.75	2.23	0.241	3.46	0.612	3.73
TTCCCAAGGTGAGCTGAGGTCGTTGATCCAACTC	3.13	1.59	-0.148	0.959	-1.02	1.55	-0.346	0.767	-0.184	0.534	0.471	1.12	-1.17	-1.13	0.0355	4.98	0.698	2	-0.927	1.75
TCTATTAGTTGATTAGGGCAATCGAAACAGCGGA	0.665	0.828	0.306	0.766	0.542	0.871	0.0917	2.06	3.7	2.93	2.23	1.29	0.785	0.869	1.1	0.568	0.192	0.781	1.56	0.778
CCTGCTAGGTCAATGGTCAGCTTAAGCAGCTCGC	3.08	2.28	-0.0012	1.51	-0.1	3.13	4.41	5.21	2.37	4.79	4.75	4.06	-0.513	-0.387	1.92	1.05	-0.588	1.88	-0.443	3.84
AATACAGGGTCATCGTAGGCCCGAGTACGCACAG	6.78	5.81	2.32	3.99	0.935	5.82	6.57	6.13	2.54	5.01	2.64	3.72	0.916	-0.158	1.25	3.92	0.581	4.7	0.922	4.23
TCATATAGGTAATACAGGTGAAAGTCGGCATCTA	1.2	1.54	0.569	1.2	0.365	2.06	1.67	2.61	4.12	3.5	4.2	3.48	1.31	1.86	1.33	0.888	0.728	1.34	1.98	0.83
GTACCAAGGTGAATAGCTCGTTGATGAGTAGGCG	-0.0145	0.0679	-0.285	-0.246	-0.451	0.416	0.554	0.238	-0.33	-0.123	1.55	1.7	-0.0388	-0.301	-0.135	-0.403	-0.283	-0.0864	-0.272	0.887
AGAATGTGGTTACCAAAGATCAGGGAAACGCTTG	-0.517	0.7	-0.272	-0.139	-0.442	-0.0504	0.469	0.425	0.333	0.271	0.0362	0.248	0.393	0.266	0.264	-0.353	-0.342	-0.178	-0.0425	-0.0731
CTCGAAAGGTCGGTTGACGTGAGTATACGGATAA	1.71	1.46	0.0257	1.44	0.0927	2.2	0.565	0.822	0.194	0.528	0.129	0.68	0.821	0.0479	0.644	1.01	-0.25	1.5	-0.0456	2.91
TCTGCTAGGTCAACGATCGTCAGCTAATCTGCTA	2.97	2.19	-0.465	1.24	-0.245	3.11	2.49	3.26	1.96	2.76	4.39	4.24	-0.071	-0.625	0.478	0.836	-0.972	1.79	-1.13	3.96
GTACCAAGGTGAATAGGTCGTAGATGAGTAGGCG	0.946	0.897	-0.305	0.416	-0.297	2.39	1.82	2.02	0.602	1.25	1.69	2.84	-0.433	-0.143	0.982	0.659	-0.144	1.8	0.467	2.17
ATCTCTAGGTAACCAAGTTCACTGAATGCCGAAC	0.969	1.87	2	1.58	1.09	2.25	1.1	1.54	0.634	1.2	3.89	3.32	0.487	1.47	1.17	3.1	3.34	1.64	0.615	1.9
TAGCCTAGGTCAATCAGGGGCCAGTATAGAAAGC	3.77	2.77	0.313	2.59	0.0516	3.34	2.24	2.28	0.674	1.76	1.74	2.75	-0.205	0.00211	1.32	2.04	-0.411	3.2	-0.673	3.89
TATACAGGGTCAAATGCCAGAGTACGAATGTCGA	7.66	6.63	3.82	5.33	3.42	6.33	7.57	6.6	3.95	5.73	2.62	4.6	3.56	3.07	3.17	4.3	1.12	5.47	1.22	4.55
ATCCCTAGGTAAGACTCAGTTCAGTGAAGAACGC	0.273	0.364	0.479	0.29	0.516	-0.0282	0.0747	-0.195	-0.259	-0.0563	0.0897	-0.242	-0.265	0.674	0.578	1.06	1.32	0.256	0.532	0.244
CAAACTAGGTCAAGAGGTCAAAGTGCGCTTCCCG	7.08	6.47	5.76	5.71	2.04	6.59	10.2	8.63	7.04	8.54	8.41	8.51	1.86	0.825	5.5	6.13	2.6	7.48	2.21	5.47
TATACAGGGTGAAAGGCCAGAGTACGAATGTCGA	0.996	0.959	-0.157	1.08	0.982	3.14	5.05	5.48	4.23	5.46	1.07	3.51	1.71	0.732	1.24	0.643	0.178	1.31	0.323	1.68
